From PubChem BioAssay (EPA / NIEHS)
Where “and” joins values, the source holds several entries; their conditions need not be identical. Equal entries are not always repeated. Inconclusive results are not listed. Calls of active or inactive are those of the source. How the source made its calls, unless noted: active means hit-call score of the fitted dose curve at least 0.9, where 1 is the maximum; inconclusive means response in the unintended direction; inactive means score below 0.9.

Assays:
[1] = target: rat Thyrotropin Releasing Hormone Receptor (TRH), Trhr (gene 25570) (UniProt Q01717); assay: NVS_GPCR_rTRH: NovaScreen (NVS) G Protein-Coupled Receptor Assay for rat Thyrotropin Releasing Hormone Receptor (TRH) (AID 2283329);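 further: hit means lower bound tracer signal versus DMSO baseline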
rat Thyrotropin Releasing Hormone Receptor (TRH), Trhr (gene 25570), sequence (Q01717 whole entry, looked up): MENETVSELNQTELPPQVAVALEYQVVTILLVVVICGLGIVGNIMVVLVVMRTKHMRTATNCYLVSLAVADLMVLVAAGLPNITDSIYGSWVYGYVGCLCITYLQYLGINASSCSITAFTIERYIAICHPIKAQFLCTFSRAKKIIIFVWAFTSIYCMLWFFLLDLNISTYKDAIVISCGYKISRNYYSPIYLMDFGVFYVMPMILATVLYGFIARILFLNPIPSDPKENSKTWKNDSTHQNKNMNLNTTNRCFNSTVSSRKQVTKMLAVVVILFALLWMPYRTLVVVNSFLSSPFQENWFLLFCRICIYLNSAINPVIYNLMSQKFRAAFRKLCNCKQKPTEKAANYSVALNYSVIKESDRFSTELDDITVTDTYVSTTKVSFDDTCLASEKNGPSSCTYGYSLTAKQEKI
Outline: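 Competitive radioligand binding on rat forebrain membrane preparations, with filtration and scintillation readout after 4 h. Primary testing in duplicate at 25 uM; actives confirmed in concentration-response. DMSO defined baseline.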

[2] = target: Bile acid receptor (Homo sapiens) (UniProt Q96RI1); assay: OT_FXR_FXRSRC1_1440: Odyssey Thera (OT) 24-hour HEK293T Protein-Complementation Assay for Farnesoid X receptor/SRC-1 Co-activator (AID 2283384)
Bile acid receptor (Homo sapiens), sequence (Q96RI1 whole entry, looked up, the tested form may be a part): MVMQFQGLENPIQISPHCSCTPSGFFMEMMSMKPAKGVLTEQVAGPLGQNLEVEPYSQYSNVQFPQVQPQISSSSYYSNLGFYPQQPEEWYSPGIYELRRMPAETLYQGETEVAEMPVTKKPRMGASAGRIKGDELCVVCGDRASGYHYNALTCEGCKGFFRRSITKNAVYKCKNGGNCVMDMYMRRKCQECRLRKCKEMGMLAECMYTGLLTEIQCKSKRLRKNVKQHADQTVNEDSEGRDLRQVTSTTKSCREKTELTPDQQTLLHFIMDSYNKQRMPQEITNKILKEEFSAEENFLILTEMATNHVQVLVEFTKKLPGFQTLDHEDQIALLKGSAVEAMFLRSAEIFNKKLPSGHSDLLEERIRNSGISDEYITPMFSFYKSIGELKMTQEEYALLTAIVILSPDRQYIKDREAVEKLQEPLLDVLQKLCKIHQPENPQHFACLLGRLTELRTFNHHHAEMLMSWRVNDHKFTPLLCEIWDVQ
Outline: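 Measures ligand-driven FXR–SRC-1 co-activator recruitment in HEK293T via fragment complementation, fluorescence intensity at 24 h. DMSO served as negative control and baseline for gain-of-signal fitting.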

[3] = tested on: Thyroperoxidase (TPO), gene 54314; assay: CCTE_Simmons_AUR_rTPO: CCTE's Amplex UltraRed Assay for Thyroperoxidase (TPO) Inhibition, Simmons Lab (AID 2283662);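 on AC50: potency for loss of signal meaning inhibition of peroxidase activity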
Outline: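 Rat thyroid microsomes (5 ug protein) were incubated with test compound (8 concentrations, 5 nM–87.5 uM final, 0.5% DMSO), 25 uM Amplex UltraRed and 300 uM H2O2 in 200 mM phosphate buffer for 30 min at 37C in the dark; fluorescence read at 544/590 nm.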

[4] = CCTE_Simmons_CellTiterGLO_HEK293T: Viability Assessment in CCTE's Assays for Thyroperoxidase (TPO) Inhibition, Simmons Lab (AID 2283665);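 on AC50: cells exposed to compound for 24 h before readout; actives reduce ATP signal below DMSO vehicle meaning cytotoxicity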
Outline: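 Cells were seeded overnight, then exposed to an eight-point series up to 87.5 uM final for 24 hours. CellTiter-Glo reagent was added and luminescence read after 20 min, giving ATP-based viability versus DMSO.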

[5] = read-out: Interleukin-8 (IL8), CXCL8 (gene 3576); assay: BSK_CASM3C_IL8: BioMAP Diversity Plus: CASM3C Assay for Interleukin-8 (IL8) Biomarker Activity (AID 2283042; active means hit-call score of the fitted dose curve at least 0.9, where 1 is the maximum; inactive means score below 0.9;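 further: IL-8 protein level quantified by ELISA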); settings: primary human coronary artery smooth muscle cells; actives raise or lower the signal
[6] = read-out: Urokinase-type plasminogen activator receptor (uPAR), PLAUR (gene 5329); assay: BSK_CASM3C_uPAR: BioMAP Diversity Plus: CASM3C Assay for Urokinase-type plasminogen activator receptor (uPAR) Biomarker Activity (AID 2283054; active means hit-call score of the fitted dose curve at least 0.9, where 1 is the maximum; inactive means score below 0.9;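 further: cell-surface uPAR protein level quantified by ELISA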); settings: primary human coronary artery smooth muscle cells; actives raise or lower the signal
[7] = target: Estrogen-related receptor gamma (Homo sapiens) (UniProt P62508); assay: ATG_ERRg_TRANS: Attagene TRANS-FACTORIAL HepG2 Assay for human Estrogen-Related Receptor gamma (ERRg) (AID 2282977); settings: HepG2 Attagene TRANS reporter, ERRg transactivation;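 further: hits increase reporter signal over DMSO so potencies reflect activators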
Estrogen-related receptor gamma (Homo sapiens), sequence (P62508 whole entry, looked up, the tested form may be a part): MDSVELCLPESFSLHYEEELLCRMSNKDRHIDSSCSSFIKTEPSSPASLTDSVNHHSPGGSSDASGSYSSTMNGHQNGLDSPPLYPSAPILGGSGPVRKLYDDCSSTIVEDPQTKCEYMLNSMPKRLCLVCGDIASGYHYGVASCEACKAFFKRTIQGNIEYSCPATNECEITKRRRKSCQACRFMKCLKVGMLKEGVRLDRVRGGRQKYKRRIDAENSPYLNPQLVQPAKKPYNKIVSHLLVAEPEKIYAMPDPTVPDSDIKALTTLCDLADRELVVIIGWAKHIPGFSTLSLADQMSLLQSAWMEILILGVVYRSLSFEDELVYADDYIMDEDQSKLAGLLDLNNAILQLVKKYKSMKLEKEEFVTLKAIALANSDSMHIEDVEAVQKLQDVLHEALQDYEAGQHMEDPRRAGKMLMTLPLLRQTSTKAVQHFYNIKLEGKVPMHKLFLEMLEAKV
Outline: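 Induction of reporter transcripts through a chimeric NR-Gal4 protein is quantified in transfected human HepG2 liver cells after 24 h chemical exposure, using RT-PCR with capillary electrophoresis detection and DMSO as baseline.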

[8] = target: human Ephrin type-A Receptor 1 (EphA1), EPHA1 (gene 2041) (UniProt P21709); assay: NVS_ENZ_hEphA1: NovaScreen (NVS) Enzymatic Assay for human Ephrin type-A Receptor 1 (EphA1) (AID 2283158);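 further: activity is signal loss versus DMSO meaning EphA1 kinase inhibition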
human Ephrin type-A Receptor 1 (EphA1), EPHA1 (gene 2041), sequence (P21709 whole entry, looked up): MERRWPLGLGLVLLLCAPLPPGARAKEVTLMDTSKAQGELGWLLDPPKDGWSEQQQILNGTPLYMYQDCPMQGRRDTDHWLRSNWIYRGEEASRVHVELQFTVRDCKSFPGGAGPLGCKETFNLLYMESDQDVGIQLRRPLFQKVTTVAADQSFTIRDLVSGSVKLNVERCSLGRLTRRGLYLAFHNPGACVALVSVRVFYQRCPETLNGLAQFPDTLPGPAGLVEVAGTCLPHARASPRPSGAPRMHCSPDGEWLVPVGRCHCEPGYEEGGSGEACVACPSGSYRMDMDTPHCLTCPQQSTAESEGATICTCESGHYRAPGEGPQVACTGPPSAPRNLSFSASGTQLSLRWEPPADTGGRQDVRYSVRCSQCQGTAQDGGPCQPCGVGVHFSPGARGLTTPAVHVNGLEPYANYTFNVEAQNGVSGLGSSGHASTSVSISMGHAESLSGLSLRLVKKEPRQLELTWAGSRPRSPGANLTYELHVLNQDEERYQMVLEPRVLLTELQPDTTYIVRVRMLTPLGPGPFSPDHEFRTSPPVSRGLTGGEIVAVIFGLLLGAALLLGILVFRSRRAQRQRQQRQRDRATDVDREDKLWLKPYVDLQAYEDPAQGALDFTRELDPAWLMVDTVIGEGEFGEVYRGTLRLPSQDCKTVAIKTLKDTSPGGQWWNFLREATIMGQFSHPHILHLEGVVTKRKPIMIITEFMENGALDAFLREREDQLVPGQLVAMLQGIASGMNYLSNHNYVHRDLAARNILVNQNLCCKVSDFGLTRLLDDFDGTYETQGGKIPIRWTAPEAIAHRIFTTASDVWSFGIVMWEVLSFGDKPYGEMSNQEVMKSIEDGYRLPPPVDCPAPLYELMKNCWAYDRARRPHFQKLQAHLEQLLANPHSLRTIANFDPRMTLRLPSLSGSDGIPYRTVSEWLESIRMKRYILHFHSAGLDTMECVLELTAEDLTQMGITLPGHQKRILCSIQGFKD
Outline: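 Recombinant kinase, fluorescent substrate, mobility-shift separation, fluorescence read at 1 h. Single-point duplicates at 25 uM; hits (e.g., ≥30% inhibition) run singleton concentration-response, max 50 uM. DMSO = negative control/baseline.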

[9] = target: human Phosphodiesterase 10 (PDE10), PDE10A (gene 10846) (UniProt Q9Y233); assay: NVS_ENZ_hPDE10: NovaScreen (NVS) Enzymatic Assay for human Phosphodiesterase 10 (PDE10) (AID 2283195)
human Phosphodiesterase 10 (PDE10), PDE10A (gene 10846), sequence (Q9Y233 whole entry, looked up): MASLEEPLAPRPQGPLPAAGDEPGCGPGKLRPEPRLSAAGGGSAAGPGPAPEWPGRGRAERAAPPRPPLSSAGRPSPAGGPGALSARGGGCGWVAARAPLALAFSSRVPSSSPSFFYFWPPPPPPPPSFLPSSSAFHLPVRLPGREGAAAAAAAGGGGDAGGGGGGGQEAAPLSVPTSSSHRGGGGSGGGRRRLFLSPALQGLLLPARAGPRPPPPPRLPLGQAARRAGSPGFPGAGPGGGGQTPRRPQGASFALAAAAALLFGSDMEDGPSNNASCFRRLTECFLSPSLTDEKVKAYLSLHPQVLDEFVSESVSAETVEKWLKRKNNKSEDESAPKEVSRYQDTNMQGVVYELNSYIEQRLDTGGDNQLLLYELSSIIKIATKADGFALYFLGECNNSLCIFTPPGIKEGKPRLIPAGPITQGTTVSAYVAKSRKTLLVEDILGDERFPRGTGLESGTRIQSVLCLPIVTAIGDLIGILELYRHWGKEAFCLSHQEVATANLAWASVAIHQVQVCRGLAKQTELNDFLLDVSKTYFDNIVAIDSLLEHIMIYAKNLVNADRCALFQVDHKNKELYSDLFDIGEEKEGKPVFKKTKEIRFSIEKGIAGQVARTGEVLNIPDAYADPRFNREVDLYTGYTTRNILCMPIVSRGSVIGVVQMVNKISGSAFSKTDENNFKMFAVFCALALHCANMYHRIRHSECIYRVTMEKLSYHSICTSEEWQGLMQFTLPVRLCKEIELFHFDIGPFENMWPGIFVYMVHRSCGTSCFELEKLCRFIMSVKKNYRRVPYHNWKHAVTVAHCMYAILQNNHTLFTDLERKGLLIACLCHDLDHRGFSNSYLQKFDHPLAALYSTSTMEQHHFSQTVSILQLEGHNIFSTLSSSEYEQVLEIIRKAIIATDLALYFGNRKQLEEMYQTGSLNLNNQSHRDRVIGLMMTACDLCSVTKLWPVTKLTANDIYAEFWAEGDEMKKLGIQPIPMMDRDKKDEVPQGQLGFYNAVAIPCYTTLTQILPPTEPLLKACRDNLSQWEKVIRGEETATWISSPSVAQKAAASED
Outline: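 Readout is fluorescence intensity following electrophoretic mobility-shift separation, 1 h after dosing of isolated PDE10A protein. Hits meeting a preset threshold at 25 uM went to concentration series (max 50 uM), analysed relative to DMSO.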

[10] = target: rat CYP2D1, Cyp2d1 (gene 266684) (UniProt P10633); assay: NVS_ADME_rCYP2D1: NovaScreen (NVS) CYP450-related Enzyme Activity (ADME) Assay for rat CYP2D1 (AID 2283122)
rat CYP2D1, Cyp2d1 (gene 266684), sequence (P10633 whole entry, looked up): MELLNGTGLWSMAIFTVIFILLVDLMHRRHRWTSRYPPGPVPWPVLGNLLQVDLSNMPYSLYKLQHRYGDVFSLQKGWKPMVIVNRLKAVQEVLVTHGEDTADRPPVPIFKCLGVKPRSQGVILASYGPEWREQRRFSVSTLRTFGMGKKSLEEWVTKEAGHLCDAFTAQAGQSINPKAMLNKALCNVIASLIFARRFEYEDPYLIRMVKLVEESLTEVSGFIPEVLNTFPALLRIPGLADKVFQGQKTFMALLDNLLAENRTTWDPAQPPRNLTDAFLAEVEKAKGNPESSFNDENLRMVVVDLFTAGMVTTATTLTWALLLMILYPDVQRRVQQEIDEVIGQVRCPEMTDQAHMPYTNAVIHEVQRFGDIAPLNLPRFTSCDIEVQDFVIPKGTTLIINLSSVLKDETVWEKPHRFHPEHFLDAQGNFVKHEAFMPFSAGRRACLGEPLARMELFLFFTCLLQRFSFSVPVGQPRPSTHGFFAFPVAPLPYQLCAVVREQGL
Outline: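 Rat CYP2D1 enzyme activity measured by fluorescence intensity in a cell-free format, 0.75 h post-dosing, acetonitrile as negative control. Screening at 10 uM in duplicate, with actives followed in concentration series up to 20 uM.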

[11] = target: human CYP4F12, CYP4F12 (gene 66002) (UniProt Q9HCS2); assay: NVS_ADME_hCYP4F12: NovaScreen (NVS) CYP450-related Enzyme Activity (ADME) Assay for human CYP4F12 (AID 2283111)
human CYP4F12, CYP4F12 (gene 66002), sequence (Q9HCS2 whole entry, looked up): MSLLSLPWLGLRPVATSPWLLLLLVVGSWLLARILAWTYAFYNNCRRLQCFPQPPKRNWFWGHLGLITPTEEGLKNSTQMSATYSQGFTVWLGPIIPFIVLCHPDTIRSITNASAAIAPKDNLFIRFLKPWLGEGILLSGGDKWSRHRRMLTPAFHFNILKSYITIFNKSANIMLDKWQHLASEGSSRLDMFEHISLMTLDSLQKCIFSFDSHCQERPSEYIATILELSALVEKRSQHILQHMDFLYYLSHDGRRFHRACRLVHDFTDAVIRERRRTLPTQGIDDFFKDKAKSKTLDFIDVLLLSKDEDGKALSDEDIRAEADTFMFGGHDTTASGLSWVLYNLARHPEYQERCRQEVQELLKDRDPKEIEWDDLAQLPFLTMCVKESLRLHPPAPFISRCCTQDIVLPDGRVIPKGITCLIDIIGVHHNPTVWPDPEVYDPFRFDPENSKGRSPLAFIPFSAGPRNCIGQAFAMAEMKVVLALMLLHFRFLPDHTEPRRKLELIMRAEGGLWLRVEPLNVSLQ
Outline: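 Recombinant enzyme with a fluorescent substrate, signal read at 0.5 h post-dose; activity loss analysed relative to acetonitrile. Compounds first run in duplicate at 10 uM, with follow-up concentration-response testing of actives.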

Q: Which results are given for COc1cc(OC)nc(Oc2cccc(Oc3nc(OC)cc(OC)n3)c2C(=O)O)n1?
A: outcome [1]: inactive; outcome [2]: inactive; AC50 [3]: 34.9 µM (active); outcome [4]: inactive

Q: Which outcome [5] does the source give for CCCOC(=O)c1ccccc1C(=O)OCCC here?
A: inactive

Q: What about the AC50 [6] of the same molecule?
A: 5.19 µM (active)

Q: Which outcome [7] does the source give for O=C=Nc1ccccc1 here?
A: inactive

Q: What about the outcome [3] of the same molecule?
A: inactive

Q: And the outcome [4]?
A: inactive

Q: Which outcome [1] does the source give for Oc1ccc(Cl)cc1 here?
A: inactive

Q: With O=C1Nc2ccc(Cl)cc2C(c2ccccc2)=NC1O (centres undefined) as the molecule, how does the outcome [2] read?
A: inactive

Q: Which AC50 [5] does the source give for O=C(O)CCCc1ccc(N(CCCl)CCCl)cc1 here?
A: 20 µM (active)

Q: What about the AC50 [6] of the same molecule?
A: 30.6 µM (active) and 20 µM (active)

Q: And the outcome [8]?
A: inactive

Q: With Nc1ccc(Cl)c(Cl)c1 as the molecule, how does the outcome [7] read?
A: inactive

Q: And the AC50 [3]?
A: 1.16 µM (active)

Q: And the AC50 [4]?
A: 2.18 µM (active)

Q: Which outcome [7] does the source give for CC(C)(C)C(=O)CCl here?
A: inactive

Q: And the outcome [6]?
A: inactive

Q: And the outcome [8]?
A: inactive

Q: Which AC50 [5] does the source give for CCC(C)c1cc([N+](=O)[O-])cc([N+](=O)[O-])c1OC(=O)C=C(C)C (centres undefined) here?
A: 9.2 µM (active)

Q: For O=[N+]([O-])C=Cc1ccccc1, which outcome [7] is on record?
A: inactive

Q: What about the AC50 [5] of the same molecule?
A: 20 µM (active)

Q: What about the AC50 [6] of the same molecule?
A: 8.89 µM (active)

Q: What about the outcome [8] of the same molecule?
A: inactive

Q: And the outcome [9]?
A: inactive

Q: Which outcome [8] does the source give for BrCBr here?
A: inactive

Q: With Clc1ccc(-c2ccccc2)cc1 as the molecule, how does the outcome [7] read?
A: inactive

Q: What about the outcome [5] of the same molecule?
A: inactive

Q: And the outcome [6]?
A: inactive

Q: And the outcome [9]?
A: inactive

Q: With O=P(O)(Oc1ccccc1)Oc1ccccc1 as the molecule, how does the outcome [1] read?
A: inactive

Q: And the outcome [2]?
A: inactive

Q: With Nc1cc(Cl)cc(Cl)c1 as the molecule, how does the outcome [1] read?
A: inactive

Q: What about the outcome [2] of the same molecule?
A: inactive

Q: And the AC50 [3]?
A: 17.1 µM (active)

Q: What about the outcome [4] of the same molecule?
A: inactive

Q: Which outcome [1] does the source give for CCCC=NO here?
A: inactive

Q: Which results are given for C=CCN(CC=C)C(=O)C(Cl)Cl?
A: outcome [5]: inactive; outcome [6]: inactive; outcome [1]: inactive

Q: Which outcome [7] does the source give for O=c1c2ccccc2c(=O)c2c1cc(Cl)c1[nH]c3c([nH]c12)c(Cl)cc1c(=O)c2ccccc2c(=O)c13 here?
A: inactive

Q: And the outcome [5]?
A: inactive

Q: And the outcome [6]?
A: inactive

Q: And the outcome [9]?
A: inactive

Q: For Cc1ncc(C[n+]2csc(CCO)c2C)c(N)n1, which outcome [8] is on record?
A: inactive

Q: And the outcome [9]?
A: inactive

Q: With CCCCOCCOCCOCc1cc2c(cc1CCC)OCO2 as the molecule, how does the AC50 [10] read?
A: 5.69 µM (active)

Q: Which outcome [11] does the source give for NC(=O)c1nc(-c2cccc(-c3cc(F)ccc3OCC(F)(F)C(F)(F)F)c2)n[nH]1 here?
A: inactive
